# From the supplement of paper PMC6411743
# ± gives the standard deviation of the averaged measurements. Targets with the largest changes are over-represented here; the source holds about 5,400 in all.
# Biological target: T1, B1ALK7|Q14155-1|Q14155-5 (UniProt Q14155)
# T1 sequence (whole entry): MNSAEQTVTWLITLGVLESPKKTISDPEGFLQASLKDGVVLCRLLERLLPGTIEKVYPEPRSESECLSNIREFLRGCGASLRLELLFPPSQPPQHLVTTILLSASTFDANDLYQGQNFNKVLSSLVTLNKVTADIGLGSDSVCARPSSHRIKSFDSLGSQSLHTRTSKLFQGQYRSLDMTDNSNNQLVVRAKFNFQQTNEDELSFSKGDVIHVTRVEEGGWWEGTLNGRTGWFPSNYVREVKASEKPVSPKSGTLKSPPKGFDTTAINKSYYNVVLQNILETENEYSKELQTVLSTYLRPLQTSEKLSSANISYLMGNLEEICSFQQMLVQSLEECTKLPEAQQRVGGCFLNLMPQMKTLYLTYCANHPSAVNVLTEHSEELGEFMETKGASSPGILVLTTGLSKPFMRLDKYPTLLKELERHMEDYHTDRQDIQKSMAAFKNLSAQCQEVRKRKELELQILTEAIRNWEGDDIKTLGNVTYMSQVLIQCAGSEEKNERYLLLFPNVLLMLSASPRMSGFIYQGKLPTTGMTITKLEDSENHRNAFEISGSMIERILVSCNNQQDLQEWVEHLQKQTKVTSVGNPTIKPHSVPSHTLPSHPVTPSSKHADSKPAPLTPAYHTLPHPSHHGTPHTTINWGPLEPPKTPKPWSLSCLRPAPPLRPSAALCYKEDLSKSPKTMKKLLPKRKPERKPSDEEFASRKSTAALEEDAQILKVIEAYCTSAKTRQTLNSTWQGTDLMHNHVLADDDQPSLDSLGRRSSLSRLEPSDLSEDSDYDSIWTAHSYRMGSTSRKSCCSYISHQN
# Assay: NP40-soluble protein abundance relative to vehicle (solubility fold change) (ratio); higher = more soluble protein in presence of GTP
# Experimental: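 Solubility proteome profiling in Jurkat crude lysate. Lysate was treated with Mg-GTP (0.1-10 mM) for 10 min at room temperature and 3 min at 37 °C, then solubilised with 0.8% NP40 and benzonase, followed by ultracentrifugation. Proteins were quantified by TMT10 LC-MS/MS; the value is the NP40-soluble abundance relative to the NP40-processed vehicle, from 3 independent experiments.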
smiles,measurement,setting,value
Nc1nc2c(ncn2[C@@H]2O[C@H](COP(=O)(O)OP(=O)(O)OP(=O)(O)O)[C@@H](O)[C@H]2O)c(=O)[nH]1 [guanosine triphosphate],NP40-soluble protein abundance,concentration: 0.1mM,0.994 ± 0.036
same,NP40-soluble protein abundance,concentration: 0.5mM,0.9903 ± 0.0023
same,NP40-soluble protein abundance,concentration: 1mM,1.004 ± 0.007
same,NP40-soluble protein abundance,concentration: 2mM,1.01 ± 0.028
same,NP40-soluble protein abundance,concentration: 4mM,0.996 ± 0.015
same,NP40-soluble protein abundance,concentration: 6mM,0.9797 ± 0.0044
same,NP40-soluble protein abundance,concentration: 8mM,1 ± 0.033
same,NP40-soluble protein abundance,concentration: 10mM,0.977 ± 0.046
